From PubChem BioAssay (NCATS)
Results filed as inconclusive are left out. Active and inactive are the calls of the source. Calls follow the shape of the dose curve; as a rule, active = well fitted curve in the direction sought with a large enough effect; inconclusive = small, poorly fitted or top-dose-only effect, or another doubt; inactive = no such curve, though single readings can be large; an effect the other way counts as inactive or inconclusive.

What was measured:
CRL-7250 = normal cell line; assay: Cytotoxic Profiling of Annotated Libraries Using Quantitative High-Throughput Screening (AID 1296008); settings: Five cell lines viability, CellTiter-Glo ATP luminescence, 48-72 h; max response: hits give low values; also: nearly all actives have a fitted effect of over 60% in size; as to max response: % is scaled to controls: 0 for no effect and ±100 for the full control effect
In short: (§1)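 Compounds were pin-transferred onto cells and incubated 48 or 72 hr at 37 degree Celsius, 95% humidity. CellTiter-Glo was added, plates sat 10 min at room temperature, then ATP-coupled luminescence was imaged as the viability read-out.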

HaCat [1] = assay: as above; settings: Five cell lines viability, CellTiter-Glo ATP luminescence, 48-72 h; max response: hits give low values
In short: as §1

KB-3-1 = assay: as above; settings: Five cell lines viability, CellTiter-Glo ATP luminescence, 48-72 h; max response: hits give low values
In short: as §1

NIH3T3 [2] = assay: as above; settings: Five cell lines viability, CellTiter-Glo ATP luminescence, 48-72 h; max response: hits give low values
In short: as §1

NIH3T3 [3] = assay: qHTS assay to identify novel small-molecules to repurpose for Merkel cell carcinoma treatment (AID 1296009); settings: MCC and control cell lines, CellTiter-Glo viability, 72 h; at 44.8 µM (top of the series) unless noted; also: nearly all actives have a fitted effect of over 60% in size
In short: (§2)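 Luminescence from CellTiter-Glo, read 10 min after addition at room temperature, reported viability following a 72 hr, 37 degree celsius treatment with NPC or MIPE compounds in titration; values normalized to plate controls.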

C33A = assay: Primary qHTS to identify gynecologic anti-cancer compounds using libraries of approved drugs and bioactive compounds (AID 1345084); settings: Gynecologic cancer cell panel viability, ATPlite luminescence, 48 h; series mostly up to 57.5 µM; also: nearly all actives have a fitted effect of over 55% in size; also: potency is read from the fitted curve at half-maximal effect
In short: (§3)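 In this quantitative HTS, cell killing is estimated from loss of ATP-dependent luciferase light. Cells see five compound concentrations over a 48 h exposure.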

CAOV3 = assay: as above; settings: Gynecologic cancer cell panel viability, ATPlite luminescence, 48 h; series mostly up to 57.5 µM
In short: as §3

CASKI = assay: as above; settings: Gynecologic cancer cell panel viability, ATPlite luminescence, 48 h; series mostly up to 57.5 µM
In short: as §3

Es-2 = assay: as above; settings: Gynecologic cancer cell panel viability, ATPlite luminescence, 48 h; series mostly up to 57.5 µM
In short: as §3

HeLa = assay: as above; settings: Gynecologic cancer cell panel viability, ATPlite luminescence, 48 h; series mostly up to 57.5 µM
In short: as §3

Hek293T = assay: as above; settings: Gynecologic cancer cell panel viability, ATPlite luminescence, 48 h, control line for the selectivity index; series mostly up to 57.5 µM
In short: as §3

JEG-3 = assay: as above; settings: Gynecologic cancer cell panel viability, ATPlite luminescence, 48 h; series mostly up to 57.5 µM
In short: as §3

OV90 = assay: as above; settings: Gynecologic cancer cell panel viability, ATPlite luminescence, 48 h; series mostly up to 57.5 µM
In short: as §3

PA-1 = assay: as above; settings: Gynecologic cancer cell panel viability, ATPlite luminescence, 48 h; series mostly up to 57.5 µM
In short: as §3

HACAT [4] = assay: qHTS assay to identify novel small-molecules to repurpose for Merkel cell carcinoma treatment (AID 1296009); settings: MCC and control cell lines, CellTiter-Glo viability, 72 h; at 44.8 µM (top of the series) unless noted; also: nearly all actives have a fitted effect of over 60% in size
In short: as §2

C[C@]1(OC(=O)/C=C\c2ccc(O)cc2)C[C@@H](O)[C@]2(O)C=CO[C@@H](O[C@@H]3O[C@H](CO)[C@@H](O)[C@H](O)[C@H]3O)C12 (stereo partly specified)
inactive: max response (CRL-7250) -13.5% | max response (HaCat [1]) -23.9% | outcome (KB-3-1) | outcome (NIH3T3 [2]) | outcome (NIH3T3 [3]) inactive [at 17.4 µM] | Potency (C33A) | Potency (CAOV3) | outcome (CASKI) | Potency (Es-2) | Potency (HeLa) | Potency (Hek293T) | Potency (JEG-3) | Potency (OV90) | Potency (PA-1)

C=C1C2CCC3CC2(CC(O)C2(O)C1CC(OC1OC(CO)C(O)C(O)C1O)C2(C)C)CC3(C)O (stereo unspecified)
inactive: max response (CRL-7250) -0.056% | max response (HaCat [1]) -5.66% | max response (KB-3-1) -0.357% | outcome (NIH3T3 [2]) | Potency (C33A) | Potency (CAOV3) | outcome (CASKI) | Potency (Es-2) | Potency (HeLa) | Potency (Hek293T) | Potency (JEG-3) | Potency (OV90) | Potency (PA-1)

Cc1cc(C)c2nc(-c3ccccn3)cc(C(=O)Nc3ccc(S(=O)(=O)Nc4onc(C)c4C)cc3)c2c1
inactive: max response (CRL-7250) -3.09% | outcome (HaCat [1]) | max response (KB-3-1) 1.46% | max response (NIH3T3 [2]) 1.48% | outcome (HACAT [4]) | Potency (C33A) | Potency (CAOV3) | outcome (CASKI) | Potency (Es-2) | Potency (HeLa) | Potency (Hek293T) | Potency (JEG-3) | Potency (OV90) | Potency (PA-1)

CC(=O)OC12CC(C)C(O)C1/C=C(/COC1OC(CO)C(O)C(O)C1O)CCC1C(/C=C(\C)C2=O)C1(C)C (stereo unspecified)
inactive: max response (CRL-7250) -1.86% | outcome (HaCat [1]) | outcome (KB-3-1) | outcome (NIH3T3 [2]) | outcome (HACAT [4]) inactive [at 17.4 µM] | outcome (NIH3T3 [3]) inactive [at 17.4 µM] | Potency (C33A) | Potency (CAOV3) | outcome (CASKI) | Potency (Es-2) | Potency (HeLa) | Potency (Hek293T) | Potency (JEG-3) | Potency (OV90) | Potency (PA-1)

CC(C)C1C(OC(=O)/C=C/c2ccccc2)CC2(C)OC2CCC2(C)OC2C1O (stereo unspecified)
inactive: outcome (CRL-7250) | outcome (HaCat [1]) | max response (KB-3-1) 9.34% | max response (NIH3T3 [2]) -5.79% | outcome (HACAT [4]) | Potency (C33A) | Potency (CAOV3) | outcome (CASKI) | Potency (Es-2) | Potency (HeLa) | Potency (Hek293T) | Potency (JEG-3) | Potency (OV90) | Potency (PA-1)

CC1(C)C[C@@H]2[C@H](C1)[C@@]1(C)C[C@]13C(O)OC[C@]3(O)[C@H]2O (stereo partly specified)
inactive: max response (CRL-7250) -3.6% | outcome (HaCat [1]) | outcome (KB-3-1) | outcome (NIH3T3 [2]) | outcome (HACAT [4]) | outcome (NIH3T3 [3]) | Potency (C33A) | Potency (CAOV3) | outcome (CASKI) | Potency (Es-2) | Potency (HeLa) | Potency (Hek293T) | Potency (JEG-3) | Potency (OV90) | Potency (PA-1)

COc1cc(CO)ccc1O[C@@H]1O[C@H](CO)[C@@H](O)[C@H](O)[C@H]1O
inactive: max response (CRL-7250) -0.424% | outcome (HaCat [1]) | max response (KB-3-1) 5.53% | outcome (NIH3T3 [2]) | outcome (HACAT [4]) | outcome (NIH3T3 [3]) | Potency (C33A) | outcome (CASKI) | Potency (Es-2) | Potency (HeLa) | Potency (Hek293T) | Potency (JEG-3) | Potency (OV90) | Potency (PA-1)

CCOc1ccc(-c2cc(NC(=O)c3c(F)cccc3F)c(C(=O)O)s2)cc1
inactive: max response (CRL-7250) -4.12% | outcome (HaCat [1]) | max response (KB-3-1) -17.4% | max response (NIH3T3 [2]) -24.8% | outcome (HACAT [4]) | Potency (C33A) | Potency (CAOV3) | outcome (CASKI) | Potency (Es-2) | Potency (HeLa) | Potency (Hek293T) | Potency (JEG-3) | Potency (OV90) | Potency (PA-1)

CC1(C)CC[C@]2(C(=O)O[C@@H]3O[C@H](CO)[C@@H](O)[C@H](O)[C@H]3O)CC[C@]3(C)C(=CCC4[C@@]5(C)C[C@@H](O)[C@H](O)[C@@](C)(CO)C5[C@H](O)C[C@]43C)C2[C@@H]1O (stereo partly specified)
inactive: outcome (CRL-7250) | max response (HaCat [1]) 1.4% | outcome (KB-3-1) | outcome (NIH3T3 [2]) | outcome (NIH3T3 [3]) inactive [at 17.4 µM] | Potency (C33A) | Potency (CAOV3) | outcome (CASKI) | Potency (Es-2) | Potency (HeLa) | Potency (Hek293T) | Potency (JEG-3) | Potency (OV90) | Potency (PA-1)

C/C1=C\CC[C@]2(C)O[C@H]2C(=O)c2c(C)coc2C1
active: Potency (C33A) 7.94 µM | Potency (CAOV3) 15.8 µM | Potency (Es-2) 11.2 µM | Potency (HeLa) 7.94 µM | Potency (Hek293T) 10 µM | Potency (PA-1) 10 µM
inactive: max response (CRL-7250) 1.23% | outcome (HaCat [1]) | max response (KB-3-1) -3.14% | outcome (NIH3T3 [2]) | outcome (HACAT [4]) | outcome (NIH3T3 [3]) | outcome (CASKI) | Potency (OV90)

CC(C)c1ccc2c(c1)CCC1[C@](C)(C(=O)O)CCC[C@]21C (stereo partly specified)
inactive: outcome (CRL-7250) | outcome (HaCat [1]) | max response (KB-3-1) -0.955% | outcome (NIH3T3 [2]) | outcome (HACAT [4]) | outcome (NIH3T3 [3]) | Potency (C33A) | Potency (CAOV3) | outcome (CASKI) | Potency (Es-2) | Potency (HeLa) | Potency (Hek293T) | Potency (JEG-3) | Potency (OV90) | Potency (PA-1)
